Where a name gives a salt, the structure may show the parent alone. In all, about 2,000 compounds were measured (“fractional viability relative to vehicle”: median about 0.91, lowest 2% from about 0.045 on). Shown is part of a subset that was picked to be rich in the lowest values.
Tested on: TYKNU
Assay: fractional viability relative to vehicle; TYKNU is a high-grade serous ovarian cancer line; higher = less growth inhibition
Conditions: 72 h
Summary of the method: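 Drug treatment lasted 72 h, with cells grown at 37 °C in 5% CO2 in RPMI 1640 supplemented with 10% FBS. Beforehand, TYKNU control cells or their lentiCRISPRv2 knockout derivatives had been seeded at 500 cells per well into drug-stamped 384-well plates carrying a ~2100-compound library at 2 or 10 μM, in duplicate. Viability came from Cell Titer Glo luminescence, with averaged duplicate treatment wells normalised to duplicate control wells in the same plate position.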

[1] = 2uM, genotype: DNM1L knockout (sgDNM1L #1)
[2] = 2uM, genotype: sgCTRLA1 (non-targeting control)
[3] = 10uM, genotype: DNM1L knockout (sgDNM1L #1)
[4] = 10uM, genotype: sgCTRLA1 (non-targeting control)

| Compound | fractional viability [1] | fractional viability [2] | fractional viability [3] | fractional viability [4] |
| --- | --- | --- | --- | --- |
| C[C@@]1(C(=O)Nc2ccc(F)nc2)CCCN1c1nc(Nc2cc(C3CC3)n[nH]2)c2cccn2n1 | 0.561 | 0.689 | 0.282 | 0.252 |
| O=C(N/N=C/c1cc(O)c(O)cc1O)c1cc2ccccc2cc1O [Dyngo-4a] | 0.912 | 1.05 | 0.857 | 0.867 |
| Oc1ccc(Cc2nc3c(Cc4ccccc4)nc(-c4ccc(O)cc4)cn3c2O)cc1 [Coelenterazine] | 0.928 | 1.05 | 0.977 | 0.839 |
| O=C1N=C(O)NC1(c1ccccc1)c1ccccc1 [Phenytoin sodium] | 1.03 | 1.09 | 0.864 | 1.04 |
| CCc1cc(Nc2nccc(-c3c(-c4ccc(OC)c(C(=O)Nc5c(F)cccc5F)c4)nc4ccccn34)n2)c(OC)cc1N1CCC(N2CCN(S(C)(=O)=O)CC2)CC1 | 1.12 | 1.04 | 0.72 | 0.915 |
| CC(O)c1cc(C(=O)N[C@@H](C)Cn2ccc(-c3ccc(C#N)c(Cl)c3)n2)n[nH]1 (some centres not stated) | 0.762 | 0.897 | 0.94 | 0.769 |
| CN(C)Cc1c(C(=O)NCCOc2ccc(C(=O)NO)cc2)oc2ccccc12 | 0.184 | 0.244 | 0.0877 | 0.133 |
| COc1cccc(-n2c(=O)[nH]c3cc(Cl)n(-c4ccc(-c5cccc(OC)c5O)cc4)c3c2=O)c1 | 0.844 | 1.02 | 0.857 | 0.918 |
| CN1CCN(C(=O)c2cc3cc(Cl)ccc3[nH]2)CC1 | 1.13 | 1.23 | 0.961 | 1.16 |
| COc1ccc2[nH]cc(/C=C3\C(=O)Nc4ccc(NC(=O)CCN5CCCCC5)cc43)c2c1 | 0.761 | 0.929 | 0.809 | 0.795 |
| CN1CCCN(C(=O)c2cccc(-c3ccc(/C=C4/C(=O)Nc5ccc(Cl)cc54)o3)c2)CC1 | 0.0585 | 0.0575 | 0.0139 | 0.00867 |
| O=C(Nc1nc2cccc(-c3ccc(CN4CCS(=O)(=O)CC4)cc3)n2n1)C1CC1 [Filgotinib (GLPG0634)] | 0.73 | 0.849 | 0.493 | 0.573 |
| CC(=O)Oc1ccccc1C(=O)O [Aspirin] | 0.863 | 1.09 | 1.01 | 1.05 |
| CC(=O)OCOC(=O)CN(CC(=O)OCOC(C)=O)c1ccccc1OCCOc1ccccc1N(CC(=O)OCOC(C)=O)CC(=O)OCOC(C)=O | 0.391 | 0.569 | 0.0416 | 0.0639 |
| O=C(NNc1nc2cc(F)ccc2n2cccc12)c1cnccn1 | 0.358 | 0.282 | 0.269 | 0.247 |
| Nc1c(CC(=O)O)cccc1C(=O)c1ccc(Br)cc1 [Bromfenac Sodium] | 0.888 | 1.1 | 0.801 | 1.05 |
| Cc1[nH]c(/C=C2\C(=O)Nc3ccccc32)c(C)c1CCC(=O)O [TSU-68 (SU6668, Orantinib)] | 0.962 | 1.11 | 0.869 | 1.02 |
| CCN(CC)CCNC(=O)c1c(C)[nH]c(/C=C2\C(=O)Nc3ccc(F)cc32)c1C [Sunitinib] | 0.544 | 0.67 | 0.0734 | 0.0439 |
| CCN(CC)CCNC(=O)c1ccc(N)cc1 [Procainamide HCl] | 0.791 | 1 | 0.633 | 0.929 |

| Compound | fractional viability [1] | fractional viability [2] | fractional viability [3] | fractional viability [4] |
| --- | --- | --- | --- | --- |
| CCN(CC)CCNC(=O)c1c(C)[nH]c(/C=C2\C(=O)Nc3ccc(F)cc32)c1C [Sunitinib Malate] | 0.853 | 0.819 | 0.169 | 0.122 |
| O=C(c1ccc(F)c(F)c1Nc1ccc(I)cc1F)N1CC(O)([C@@H]2CCCCN2)C1 [Cobimetinib (GDC-0973, RG7420)] | 0.814 | 1.03 | 0.942 | 0.846 |
| Nc1ccc2ncnc(NCCc3ccc(Oc4ccccc4)cc3)c2c1 | 0.604 | 0.444 | 0.596 | 0.43 |
| COc1cc(/C=C/C(=O)N2CCN(CC(=O)N3CCCC3)CC2)cc(OC)c1OC [Cinepazide maleate] | 1.08 | 0.973 | 1.1 | 1.02 |
| COc1cc(/C=C/C(=O)N2CCC=CC2=O)cc(OC)c1OC [Piperlongumine] | 0.302 | 0.319 | 0.0446 | 0.0292 |
| COc1ccc(/C=C\c2cc(OC)c(OC)c(OC)c2)cc1O [Combretastatin A4] | 0.11 | 0.122 | 0.111 | 0.073 |
| COc1ccc2cc(OCC3(C(=O)O)CN(C(=O)c4ccc(F)cc4)C3)ccc2c1 | 0.822 | 1.12 | 0.788 | 1.11 |
| COCCOc1ccc2c(c1)ncn2-c1ccc2cccc(N3CCC(N)CC3)c2n1 | 0.892 | 0.893 | 0.13 | 0.139 |
| Cc1cc(C)c(CNC(=O)c2cc(-c3ccc(N4CCN(C)CC4)nc3)cc3c2c(C)cn3C(C)C)c(=O)[nH]1 | 0.782 | 1.03 | 0.669 | 0.609 |
| O=C(NC1CC1)c1cc(-c2cccs2)on1 [Isoxazole 9 (ISX-9)] | 0.927 | 0.844 | 0.795 | 0.662 |
| CC(CNC(=O)c1cccnc1)NC(=O)c1cccnc1 (configuration not stated) [Nicaraven] | 0.754 | 1.07 | 0.726 | 0.99 |
| CCCS(=O)(=O)Nc1ccc(F)c(C(=O)c2c[nH]c3ncc(-c4ccc(Cl)cc4)cc23)c1F [Vemurafenib (PLX4032, RG7204)] | 1.05 | 1.26 | 0.823 | 0.974 |
| COc1ncc(-c2ccc3nccc(-c4ccnnc4)c3c2)cc1NS(=O)(=O)c1ccc(F)cc1F | 0.446 | 0.184 | 0.0665 | 0.0352 |
| COC(=O)N[C@H](C(=O)N1CCC[C@H]1c1ncc(-c2ccc(-c3ccc(-c4cnc([C@@H]5CCCN5C(=O)[C@@H](NC(=O)OC)C(C)C)[nH]4)cc3)cc2)[nH]1)C(C)C | 1.04 | 1 | 0.511 | 0.654 |
| CS(=O)(=O)CCNCc1ccc(-c2ccc3ncnc(Nc4ccc(OCc5cccc(F)c5)c(Cl)c4)c3c2)o1 | 1.08 | 1.02 | 0.179 | 0.303 |
| C=CC(=O)Nc1ccc2ncnc(Nc3cccc(Br)c3)c2c1 | 0.927 | 0.921 | 0.248 | 0.317 |
| C=CC(=O)Nc1ccc2ncnc(Nc3ccc(OCc4cccc(F)c4)c(Cl)c3)c2c1 | 0.704 | 0.853 | 0.044 | 0.0416 |
| COCC(=O)NC/C=C/c1ccc2ncnc(Nc3ccc(Oc4ccc(C)nc4)c(C)c3)c2c1 | 1.07 | 1.08 | 0.886 | 1.06 |
| Cc1c(Cn2c(C)nc3c(C(=O)O)cc(N4CCOCC4)cc32)cccc1C(F)(F)F | 0.754 | 0.989 | 0.83 | 0.849 |
